# Measurements: ChEMBL document CHEMBL4513216, “Probing the Open Global Health Chemical Diversity Library for Multistage-Active Starting Points for Next-Generation Antimalarials” (ACS Infect Dis, 2020)
# Among all 69,000 compounds or so, about 8,600 (12%) showed an effect of 50% or more. For the sample, strong results were picked, then their nearest neighbours and some compounds at random.
# Tested on: Plasmodium berghei
# Test: Screen against P. berghei liver stage (PbLuc), transformed with Luciferase, at 10uM
# Format: functional, HepG2
# Conditions: tested at 10 uM
row,SMILES,INHIBITION
1,Cn1nccc1-c1cnc2n1CCNC21CCN(C(=O)C2(C)CC2)CC1,13.1%
2,CC(C)NC(=O)C1CN(Cc2ccc(F)cc2)CC12CCOCC2 (stereo not drawn),-15.7%
3,CC(O)CN1CCN(C(=O)c2cn(-c3ccccc3Cl)nn2)CC1 (stereo not drawn),-9.67%
4,O=C1CC[C@H](C(=O)N(CCc2ccccc2)C2CCOC2)N1 (stereo partly drawn),55%
5,Nc1ncc(CN2CCC(O)(c3ccccc3F)CC2)cn1,31.5%
6,CC(C)(O)CCc1ccc(C(=O)N2CCN(CC(F)(F)F)CC2)cc1,52.6%
7,O=C1NCC2(CCCN(C(=O)Cn3nc4ccccc4n3)CC2)O1 (stereo not drawn),4.87%
8,COc1ccc(C(=O)C2CCCN(CCc3ccccc3)C2)c(OC)c1 (stereo not drawn),71.3%
9,CCN1CCc2[nH]nc(C(=O)N3CCCC3C)c2C1 (stereo not drawn),-65.2%
10,Cn1cnc2c1C(COCC1CC1)CN(c1ncccn1)C2 (stereo not drawn),-32%
11,CCOCCNC(=O)[C@@H]1CCCN1c1nccc(Nc2ccccc2)n1,6.55%
12,CNC(=O)c1nc2c(s1)CCN(C(=O)c1ccccc1)CC2,1.9%
13,c1ccc(OCc2noc(CN3CCN(C4CCCC4)CC3)n2)cc1,40.9%
14,CCn1cc(CNCC(c2ccc(C)s2)N2CCOCC2)cn1 (stereo not drawn),14.9%
15,NC(=O)C1CN(c2ccc3c(Cl)ccnc3c2F)CCO1 (stereo not drawn),-22.4%
16,CN(Cc1ccc(Cl)s1)C1CCCN(c2cccnn2)C1 (stereo not drawn),17.4%
17,COCC(=O)N1CCC2(CCC2N(C)Cc2ccco2)CC1 (stereo not drawn),-28.2%
18,CCN(CC)C(=O)c1ccc(CNc2cncc(-n3cccn3)n2)cc1,29.4%
19,CN1CCc2c(C#N)c(NCc3ccccc3)n3cnnc3c2C1,24.2%
20,O=C(NC1CCC1)C1=NOC2(CCN(Cc3ccc(F)cc3)C2)C1 (stereo not drawn),64.9%
21,CN(CCOc1ccc(F)cc1)S(=O)(=O)c1cnn(C)c1,21.2%
22,CCCn1cc(CNCC(c2ccc(C)s2)N2CCOCC2)cn1 (stereo not drawn),63.7%

row,SMILES,INHIBITION
1,Cc1cnn(CC2CCCCN2c2nn3cc(C)nc3s2)c1 (stereo not drawn),-23.9%
2,CN1CCN(C(=O)c2ncn3c2CN(C)S(=O)(=O)c2ccccc2-3)CC1,-79.8%
3,CCN1CCC(NC(=O)Cc2csc(C(C)(C)C)n2)CC1,50.5%
4,CCc1nccn1C1CCCN(C(=O)c2ccc3nnc(C)n3c2)C1 (stereo not drawn),-6.44%
5,Cc1ccc(-c2cc(CN3CCOC(Cn4cncn4)C3)on2)cc1 (stereo not drawn),24.6%
6,Cc1noc(CN2C[C@@H]3CC[C@H]2CN(C2Cc4ccccc4C2)C3)n1,30.9%
7,CC(C)(C)c1oc(C(N)=O)cc1CN1CCCCC(N)C1 (stereo not drawn),51.8%
8,CC(C)(C)c1oc(C(N)=O)cc1CN1CCOC(C(F)(F)F)C1 (stereo not drawn),22.5%
9,Fc1cnc(N2CCOC3(CCN(Cc4cccs4)CC3)C2)nc1,48.4%
10,Cc1ccccc1C(CNC(=O)CSc1nnc(N)s1)N(C)C (stereo not drawn),54.7%
11,Cn1cnc(C(=O)N2CC3(CCN(S(=O)(=O)c4ccccc4)C3)C2)c1,-4.02%
12,CCN(CC)CC(=O)Nc1ccc(-n2ccc(C(N)=O)n2)cc1,50.2%
13,Cc1cnn(C2CN(CCOc3ccc(C#N)cc3)C2)c1,-26.1%
14,CCOCC(=O)N1CCC(c2cc3ncccc3c(O)n2)CC1,0.301%
15,O=C(NCc1ccco1)N1CCC(n2ccc(C(F)(F)F)n2)CC1,57.7%
16,O=C(O)CN1CCC(c2ccccc2)CC1,1.03%
17,CCN(C)S(=O)(=O)NCC1(c2ccccc2Br)CC1,51%
18,CN1C(=O)CC(c2ccncc2)C12CCN(c1ncccn1)CC2 (stereo not drawn),29.4%
19,CC(C)CCNc1c(C#N)c2c(c3nncn13)CN(C)CC2,60.7%
20,CC(C)NC(=O)N1C[C@H](OCc2cccnc2)[C@H]2COC[C@H]21,-18.2%
21,CN1CCC(NC(=O)Cc2csc(C(C)(C)C)n2)CC1,47.2%
22,CNC(=O)C1CCN(c2cc(C3CCNCC3)nc(C)n2)C1 (stereo not drawn),26.4%

row,SMILES,INHIBITION
1,Cc1ccc(CN2CCC(F)(F)C3(CCN(c4cnccn4)C3)C2)o1 (stereo not drawn),35.1%
2,Cc1cccc(C)c1Oc1ncccc1CNC(=O)C1COC(=O)N1 (stereo not drawn),53.8%
3,Cc1ccsc1CN(C)C(=O)Cn1nc(-c2ccc(F)cc2)oc1=O,22.1%
4,Cc1nc(CN2C[C@@H]3CN(C(=O)c4ccoc4C)C[C@@H]3C2=O)cs1,64.9%
5,O=C(COc1ccc(C(F)(F)F)cc1)N1CCOCC1c1ncon1 (stereo not drawn),11.9%
6,COCCNc1c(C#N)c2c(c3nncn13)CN(C)CC2,32.5%
7,Cc1ccc(C(CNCc2ccc(C#N)cc2)N2CCOCC2)s1 (stereo not drawn),69.7%
8,CCC(C)Sc1ncc(-c2c(C#N)c(N)nc3c2COCC3)cn1 (stereo not drawn),29.9%
9,O=C(C1CCN(c2nc3nc[nH]c(=O)c3s2)CC1)N1CCCCC1,37.4%
10,CN1C(=O)c2ccc(C(=O)N(Cc3cnn(C)c3)C3CC3)cc2C1=O,23.8%
11,CN(C)c1ncnc2c1CCN(S(=O)(=O)c1ccccc1C(F)(F)F)C2,30.3%
12,Cc1ccoc1C(=O)N1CCc2ccc(=O)n(CCN(C)C)c2CC1,-16.2%
13,O=C(O)[C@]12CCCN(Cc3ccsc3)C[C@H]1CN(c1ncccn1)C2,-10.3%
14,CC1(C)CN(C(=O)c2occc2COc2cccc(C#N)c2)CCO1,-10.8%
15,N#Cc1cc(Cl)ccc1N1CCOC(C(N)=O)C1 (stereo not drawn),32.5%
16,COc1ccccc1Oc1ncccc1CNC(=O)C1COC(=O)N1 (stereo not drawn),41.3%
17,COCC(=O)N1CCCC1c1cccc(Nc2ncc(C)s2)n1 (stereo not drawn),42.4%
18,CS(=O)(=O)NCC1(c2ccccc2Br)CC1,46.6%
19,O=C(CCN1CCCC1=O)Nc1cnn(-c2ccccc2Cl)c1,-46.4%
20,O=C(CCn1cccc1)NCc1ccc(CN2CCCCCC2)o1,37.4%
21,CN(C)c1nc(N)nc(CN2CCC(c3nc4ccccc4o3)CC2)n1,45.4%
22,CSCC(=O)N1CCCCC1Cn1cc(C)cn1 (stereo not drawn),-5.25%

row,SMILES,INHIBITION
1,Cc1cccc(OCC(O)CN2CCC(Cn3cccn3)CC2)c1 (stereo not drawn),47.1%
2,CNC(=O)N1CC[C@@H]2CN(Cc3cccnc3)S(=O)(=O)[C@@H]2CC1,22.2%
3,CC(C)CN1CCC2(CC(C(=O)NCc3cccnc3)=NO2)C1 (stereo not drawn),-11.6%
4,CN(C)[C@@H]1CCN(C(=O)c2cccc(C#N)c2)[C@H]1Cc1cnn(C)c1,27.6%
5,Cc1cc(C)n(CC(C)CNC(=O)[C@@H](C)NC(=O)OC(C)(C)C)n1 (stereo partly drawn),-45.8%
6,O=S(=O)(NCc1ccccc1Cn1cncn1)N1CCCCC1,25.1%
7,Clc1cnccc1N1CCC(OC2CCOCC2)CC1,48.5%
8,c1cnnc(N2CCCC(NCc3cccc4c3OCCCO4)C2)c1 (stereo not drawn),11.9%
9,CCNC(=O)NCC1(CN2CCOCC2)CCCCC1,11.9%
10,Cc1cnc(Nc2cccc(C3CCCN3C(=O)CO)n2)s1 (stereo not drawn),-0.902%
11,CCc1nc(C2CCCN2C(=O)CCc2nc(C3CC3)no2)no1 (stereo not drawn),-9.19%
12,Cc1ccc(OCCNC(=O)C(C)n2cncn2)cc1 (stereo not drawn),8.47%
13,CC(C)n1cc(C(=O)NC2CN3CCC2CC3)c2ccccc21 (stereo not drawn),50.8%
14,O=C(NCCNc1ncccn1)C1CC(=O)N(Cc2ccco2)C1 (stereo not drawn),2.3%
15,O=C(c1ccc(S(=O)(=O)NCCc2ccccn2)cc1)N1CCCC1,30.3%
16,Cc1cc(C(=O)NCC(F)(F)F)c2c(C3CCNCC3)noc2n1,64%
17,CC(NC(=O)NCCOc1ccc(F)c(F)c1)c1nncn1C (stereo not drawn),0.0932%
18,Cn1cnc(S(=O)(=O)N2CC3(CCN(CC4CC4)C3)C2)c1,67.5%
19,O=C(CO)N1C[C@@H]2CC[C@H]1CN(C1Cc3ccccc3C1)C2,25.4%
20,Cc1cc(O)nc(C2CN(CCC(F)(F)F)CCO2)n1 (stereo not drawn),-6.92%
21,Cc1cc(C)cc(OCCN(C)C(=O)NC(C)c2nncn2C)c1 (stereo not drawn),21.5%
22,COc1ncc(Cl)c(NCc2ccc([S+](C)[O-])cc2)n1 (stereo not drawn),61.1%

row,SMILES,INHIBITION
1,Cc1nc(CN2CCC3(CCN(C(=O)c4ccoc4C)CC3)C2)cs1,66.2%
2,Cc1nc(CN2CCC23CCN(Cc2ccco2)CC3)cs1,49.4%
3,CCc1[nH]c2c(CNC(=O)C3CNC(=O)C3)cc(C)cc2c1C (stereo not drawn),25.8%
4,CC(C(=O)NCC1CCN(c2ccncc2)CC1)S(C)(=O)=O (stereo not drawn),-7.94%
5,O=C(O)c1cnc(N2CCC(c3nccn3CC3CC3)CC2)c(Cl)c1,25.9%
6,NC(=O)CN1CC(c2nc(C3CC3)no2)C1,19.8%
7,CCOc1ccc2c(c1)C=C(C(=O)NC(C)Cn1cccn1)CO2 (stereo not drawn),2.91%
8,O=C(c1ccco1)N1CCC(n2cc(-c3ccsc3)nn2)CC1,31.2%
9,CCN1C[C@H]2C3(CCN(C(=O)NC(C)C)CC3)CC[C@@]2(C(=O)N(C)C)C1,28.5%
10,NCC1CCC(c2c(C(=O)NCCO)sc3ccccc23)CC1 (stereo not drawn),-11.4%
11,CCN(CC)CCCNC(=O)Nc1c(C)cccc1C(C)C,7.3%
12,COc1cc(NCc2ccncc2)c(-c2nn[nH]n2)cc1OC,-34.6%
13,CN(C)C1COC2(CCN(Cc3nccs3)CC2)C1 (stereo not drawn),11.5%
14,Fc1ccccc1Cc1noc(CN2CCC(N3CCSCC3)CC2)n1,75.2%
15,CN(C)C(=O)COCC1CN(C2CCC2)Cc2ncn(C)c21 (stereo not drawn),-19.1%
16,CCNc1cc2c(nn1)CCN(C(=O)c1cc(C)no1)C2,40%
17,CCc1cc(CNC(=O)Nc2cc(F)cc(N3CCCC3)c2)on1,38.3%
18,CCn1ccnc1CN1CCN(CCC(=O)NC2CCCCC2)CC1,-1.65%
19,O=C(c1nn(-c2ccccc2F)cc1O)N1CCCSCC1,-21.7%
20,CNc1nc(C(=O)N2CCCN(c3ccnc(C)c3)CC2)cs1,-10.6%
